Source: PubChem BioAssay AID2717 (Broad Institute, 2010)
About 3,200 (1.1%) of roughly 300,000 compounds were called active. The sample holds actives, similar compounds and a random draw of the others, so the mix is not that of the screen. A number with no mark means an inactive call. Rule as the data show it: active = inhibition above about 75%; inconclusive = no clear call, values can overlap the other calls; inactive = below that; tested in HMLE shEcad cells.

Experiment: growth suppression of cancer stem-like cells – cell-based, luminescence, primary screen (AID 2717)
Details: cancer stem cell-like cells viability, at 7.5 µM, hits give high values

SMILES	inhibition
CNC[C@H]1Oc2c(NC(=O)C3CCCCC3)cccc2C(=O)N([C@H](C)CO)C[C@@H]1C	1.2%
O=C(NCc1ccc2c(c1)OCO2)c1c(-c2ccsc2)sc2ccccc12	58.2%
CCCC(=O)Nc1nc2ccc(NC(=O)c3c(F)c(F)c(OC)c(F)c3F)cc2s1	92% (active)
COc1cc(S(=O)(=O)N2CCN(C(=O)C3CC3)CC2)ccc1NC(C)=O	1.76%
COc1ccc(NC(=O)c2cc(-c3ccc(C)cc3)on2)cc1	11.2%
CC(=O)N1CCN(CC(=O)Nc2ccc(SC(F)F)cc2)CC1	5.6%
O=C(CC1SC(N2CCOCC2)=NC1=O)Nc1ccccc1F (centres undefined)	-28.9%
Cc1ccc(C)c(NC(=O)CN(C)C(=O)COc2ccc3ccccc3c2)c1	-11.2%
O=C(O)c1ccc(Cn2c(=S)[nH]c3cc(Cl)ccc3c2=O)cc1	-3.92%
COc1ccc(C)cc1NC(=O)CSc1cccc[n+]1[O-]	-18.1%
Cc1ccc(S(=O)(=O)Nc2nc(CN3CCOCC3)nc3sc(C)c(C)c23)cc1	-7.69%
CNC(=S)N/N=C/c1cn(Cc2ccc(C)cc2)c2ccccc12	109% (active)
Cc1ccc(C)c(S(=O)(=O)N2CCN(C(=O)Nc3ccccc3)CC2)c1	-18.4%
CCOC(=O)c1c(-c2ccccc2)oc2ccc(OCC(N)=O)cc12	-4.93%
Cc1cccc(N2CCN(C(=O)c3cccc(N4C(=O)C5C6C=CC(C6)C5C4=O)c3)CC2)c1C (centres undefined)	26.5%
Cc1ccc(N2C(=O)C3C4C=CC(CC4)C3C2=O)cc1Br (centres undefined)	84.8% (active)
CCc1ccc(-c2nn(-c3ccccc3)cc2CSC(=N)N)cc1	118% (active)
Cc1cc(NC(=O)CSc2ncc(C(F)(F)F)cc2Cl)no1	-11.1%
C=CCCC(=O)Nc1nc(C)c(-c2csc(Nc3ccc(Cl)cc3)n2)s1	99% (active)
COc1ccc(CCNc2nc(-c3cccc(NC(C)=O)c3)cs2)cc1OC	-2.96%

SMILES	inhibition
COc1cccc(-c2cc3nc4c(c(N5CCC6(CC5)OCCO6)n3n2)CCCC4)c1	90.5% (active)
Cc1ccc(C)c(NC(=S)NNC(=O)c2csc(C)c2)c1	3.04%
O=C(/C=C/c1ccc(Cl)c([N+](=O)[O-])c1)c1ccc(O)cc1	80.8% (active)
COc1ccc(OC)c(NC(=O)COC(=O)Cc2ccsc2)c1	-8.27%
CN(C)CCNC(=O)c1[nH]nc2c1CCc1ccccc1-2	-15.5%
O=C1c2ccccc2C(=O)N1CCC#Cc1ccc2cc(C3(O)CCCCC3)oc(=O)c2c1	4.37%
Clc1ccc(CN2CCN(/N=C/c3cccnc3)CC2)cc1	3.75%
CCOC(=O)[C@@H]1[C@H]2COc3ccc(Br)cc3[C@H]2N2C(=O)N(c3ccc(C)cc3)C(=O)[C@@]12C	-5.83%
C=CCC[C@H](Cc1ccc(F)cc1)C(=O)OC[C@H](C)NC(=O)[C@H](CC=C)CC(=O)N(CCO)Cc1ccccc1	-9.39%
COc1ccc(CCNC(=O)CSc2nc3[nH]ncc3c(=O)n2-c2cccc(C(F)(F)F)c2)cc1OC	-2.41%
C=CC[C@@H](CC(=O)N[C@@H](CO)Cc1ccccc1)C(=O)NCCOC(=O)[C@@H](CC=C)CC(=O)OC(C)(C)C	-6.46%
O=C(OCC(=O)N1CCc2ccccc21)c1ccc([N+](=O)[O-])cc1	8.88%
COc1ccc(Cc2nc(-c3ccccn3)no2)cc1OC	-15.9%
COc1ccc(/C=C/C(=O)OCC(=O)NC2CCCCCC2)cc1OC	-6.85%
COc1ccc(NC(=O)c2cc3nc(-c4ccccc4)cc(C)n3n2)cc1OC	5.1%
CCOC(=O)CSC1=C(C#N)C(c2ccco2)C(C(=O)OCc2ccccc2)=C(C)N1 (centres undefined)	-3.25%
CC(=O)c1c(OCC(=O)N(C)C2CCCCC2)ccc2c(C)cc(=O)oc12	-10.2%
O=C(Nc1cc(S(=O)(=O)N2CCOCC2)ccc1N1CCOCC1)c1c(F)cccc1Cl	-17.5%
Cc1ccc2c(c1)C1C[N+](C)(CC(=O)c3ccccc3)CCC1N2C(=O)c1ccccc1Cl (centres undefined)	-11.4%
CCOc1ccccc1NC(=O)CCc1ccc(C)o1	0.408%

SMILES	inhibition
CN(c1ccccc1)S(=O)(=O)c1ccc(C(=O)N2CCN(c3ccccc3Cl)CC2)cc1	-0.098%
O=C(Nc1cc(N2CCOCC2)ncn1)NC1(C(F)(F)F)Oc2ccc(Cl)cc2O1 (centres undefined)	88.5% (active)
COc1ccc(CNc2nc(NCc3ccc(OC)cc3)c3ncn(C4CCCC4)c3n2)cc1	62.8%
O=C(Nc1ccccc1Cl)/C(Cl)=C(\Cl)S(=O)c1ccccc1 (centres undefined)	145% (active)
CCCCn1c(N)c(N(CCOC)C(=O)CSCC(=O)Nc2cccc(C)c2)c(=O)[nH]c1=O	-17.7%
COc1cc(OC)cc(C(=O)NNC(=O)Cc2cccs2)c1	-7.32%
N#Cc1c(NC(=O)CCCN2C(=O)c3ccccc3C2=O)oc(-c2ccccc2)c1-c1ccccc1	-2.49%
COc1ccccc1CNC(=O)COC(=O)c1cccs1	18.5%
CC(C)(C)OC(=O)N[C@H](C(=O)OC(C)(C)C)c1ccc(Br)cc1	0.862%
Oc1ccccc1N1CCN(c2ncnc3sc(-c4ccccc4)cc23)CC1	80.7% (active)
Cc1ccc(-c2nc(C#N)c(NCCCn3ccnc3)o2)cc1	-10.2%
O=C(c1cccc(Cl)c1)N1CCN(Cc2ccccc2)CC1	-14.8%
CC(NC(=O)COC(=O)Cn1cc(C(F)(F)F)ccc1=O)c1ccccc1 (centres undefined)	-18.4%
Cn1c(CC(=O)NNC(=O)c2ccccc2F)nc2ccccc21	-2.01%
Cc1ccccc1-c1cc(C(=O)NCc2cccs2)n(CC2CC(c3cccnc3)=NO2)n1 (centres undefined)	10.1%
CCCCOC(=O)Cn1c(=N)n(CCN(CC)CC)c2ccccc21	0.539%
COCC(=O)Nc1c(I)c(C(=O)NCC(O)CO)c(I)c(C(=O)N(C)CC(O)CO)c1I (centres undefined)	10.5%
CC(NS(=O)(=O)c1ccc(Br)cc1)C(=O)NCC1CCCO1 (centres undefined)	-4.45%
Cc1ccc(NNC(=O)c2cccs2)cc1Cl	90.5% (active)
